This is a sample that favours compounds with a hit; in the whole collection about 3.8% have one here.
Gli-Sufu antag: blocks Gli-Sufu signaling in a luciferase reporter. inhibition, % at 5 µM. actives 0.74% (n = 340,000). Sufu-KO-LIGHT fibroblasts, Gli luciferase reporter luminescence;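 active = inhibition above about 55%, limit read from the data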;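 also: 0% = DMSO-treated cells and 100% = wells with medium but no cells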
Shn3 3UTR inh: inhibitors of Schnurri-3 3'UTR reporter in osteoblasts | Clone20 osteoblast Shn3 3'UTR firefly luciferase, 24 h | inhibition, % at 12.5 µM | actives 0.52% (n = 360,000);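 active = mean inhibition of at least 75% with every replicate also reaching 75%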;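 also: 0% = median of neutral control wells and 100% = pilot-screen positive control compound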
Mdm2 MdmX PPI: human Mdm2/MdmX binding inhibition; SaOS-2 split-luciferase Mdm2/MdmX complementation, luminescence; inhibition, % at 8 µM; actives 3% (n = 330,000); AID 485346;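 active = inhibition of at least 50% at 8 µM in the primary screen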
Jurkat NFkB inh: lowers PMA/ionomycin-induced NF-kB signal in Jurkat cells; PMA/ionomycin-induced NF-kB luciferase reporter, luminescence; inhibition, % at 4 µM; actives 0.53% (n = 330,000); in the data active = inhibition above about 50%
697 NFkB inh: lowers PMA/ionomycin-induced NF-kB signal in 697 B cells | 697 B-cell NF-kB luciferase reporter, 16 h | inhibition, % at 4 µM | actives 0.33% (n = 330,000) | AID 435022; in the data active = inhibition above about 35%
The depositor's hits bear a star; · = no result shown.

SMILES | Gli-Sufu antag | Shn3 3UTR inh | Mdm2 MdmX PPI | Jurkat NFkB inh | 697 NFkB inh
CCC(C)c1ccc(S(=O)(=O)N2CCN(C(=O)c3ccc(Cl)c(S(=O)(=O)N4CCOCC4)c3)CC2)cc1 (centres undefined) | 30 | 90* | · | · | ·
CCOC(=O)c1c(NC(=O)CC(C)C)sc(C(C)=O)c1C | -4 | 63 | 17 | 16 | -8
O=C(NCCNC(=O)Oc1cccc2ccccc12)Oc1cccc2ccccc12 | -2 | 90* | · | · | ·
Cc1ccc(NC(=O)c2cc(-c3ccc(C)c(C)c3O)n[nH]2)cc1C | 7 | 5 | 29 | 3 | -6
CCN(CC)C(=O)Cn1cc(C(=O)C(=O)N2CCN(c3ccc(OC)cc3)CC2)c2ccccc21 | -15 | 16 | 0 | 4 | 11
Cc1ccc(S(=O)(=O)NC(C)CCc2ccccc2)cc1C(N)=O (centres undefined) | 25 | 50 | 13 | 3 | -27
CCN1CCN(c2nc3ccccc3nc2C(C#N)C(=O)OC2CCCCC2)CC1 (centres undefined) | -23 | 31 | · | · | ·
CC[C@@H](C(=O)[C@@H](C)[C@@H](O)[C@H](C)[C@@H]1O[C@@H]([C@@H](CC)C(=O)O)CC[C@@H]1C)[C@H]1O[C@]2(C=C[C@@H](O)[C@]3(CC[C@@](C)([C@H]4CC[C@](O)(CC)[C@H](C)O4)O3)O2)[C@H](C)C[C@@H]1C | 90* | 82 | · | · | ·
COc1ccc([C@H]2CC(=O)C=C(c3ccc4c(c3)OCO4)C2)cc1OC | 1 | 86* | -8 | -13 | -9
CCN(CC)C(=S)Sc1c(-c2ccccc2)c2cc(Cl)ccc2[nH]c1=O | 0 | 87* | 46 | 4 | -14
CNc1c2cccc(C)c2nc2c(C(=O)NCCN(C)C)cccc12 | 21 | 97* | · | · | ·
O=C(/C=C/c1ccco1)Oc1cc(Br)cc(/C=N/NC(=O)c2ccccc2O)c1 | 42 | 94* | · | · | ·
CC(=O)Oc1cc(C(=O)OCC(=O)NC23CC4CC(CC(C4)C2)C3)cc(OC(C)=O)c1OC(C)=O | 8 | 91* | · | · | ·
COc1ccccc1NC(=S)NN=C(C)c1ccccn1 | 85* | 91* | · | · | ·
COc1ccccc1CNc1nc(NCc2ccc(C(C)C)cc2)c2sccc2n1 | · | 88* | · | · | ·
CC(NC(=O)Cn1ncc(Cl)c(Cl)c1=O)C12CC3CC(CC(C3)C1)C2 (centres undefined) | 9 | 98* | · | · | ·
Cc1ccc(C(=O)NCC(=O)OCCCOC(=O)CNC(=O)c2ccc(C)c(C)c2)cc1C | 1 | 5 | -27 | 12 | 5
O=C(CSc1nnc(-c2ccc(Cl)cc2Cl)n1C1CCCCC1)N1CCCC1 | 8 | 92* | -5 | -4 | 0
CCN=C1NN=C(c2cc(C)n(CCc3ccccc3)c2C)CS1 | -6 | -61 | · | · | ·
COc1ccccc1CNC(=O)CCNS(=O)(=O)c1ccc2[nH]c(=O)oc2c1 | 57* | -7 | -38 | -12 | -47
CC(C)CN(C(=O)CSc1nc2ccccc2o1)c1c(N)n(Cc2ccccc2)c(=O)[nH]c1=O | 4 | 7 | 2 | 6 | 4
CC(=NNC(=S)N1CC2CCC(CC2)C1)c1cnccn1 | 55 | 84* | · | · | ·
COCCN(CC(=O)NC1CCCCC1)C(=O)/C=C/C(=O)c1ccc(OC)cc1O | 4 | 98* | · | · | ·
O=C(c1cc(F)c(F)c(F)c1F)N1CCN(C(=O)C2CCCO2)CC1 (centres undefined) | 23 | -35 | 0 | -7 | -5
CCC(=O)c1cn(CC(=O)Nc2cccc(C)c2C)c2ccccc12 | 73* | 84 | -14 | 8 | 15
SMILES | Gli-Sufu antag | Shn3 3UTR inh | Mdm2 MdmX PPI | Jurkat NFkB inh | 697 NFkB inh
Cc1ccc(C)c(OC(=O)c2cncc(Br)c2)c1 | 3 | 10 | 0 | 6 | -48
CCCCCOc1ccc(Br)cc1CSC(=N)N | 66* | 89* | · | · | ·
c1ccc(CN2CCN(c3ncnc4c3[nH]c3ccccc34)CC2)cc1 | 62* | 85 | 32 | 22 | -25
COc1ccc(CNS(=O)(=O)NCc2ccc(C)cc2)cc1 | -32 | -4 | -16 | -6 | -7
CN(C)CCNc1ccc(CO)c2sc3ccc(O)cc3c(=O)c12 | 77* | 19 | · | · | ·
CN1CCN(S(=O)(=O)c2ccc(NC(=O)Nc3cccc(Cl)c3)cc2)CC1 | 2 | -16 | 28 | -31 | 18
CCOC(=O)Cn1cnc2c(cnn2-c2ccccc2)c1=O | -2 | -35 | -17 | -3 | -15
NC(=S)n1[nH]c(-c2ccc([N+](=O)[O-])cc2)c(N=Nc2ccc(Cl)cc2)c1=O | 60* | 81 | · | · | ·
CCn1c(=N)n(CC(=O)c2ccc(Br)s2)c2ccccc21 | 10 | · | -13 | -27 | -23
NC(=O)C1CC(=O)N(c2ccc(OCc3ccc(Cl)c(Cl)c3)cc2)C1 (centres undefined) | · | 17 | · | · | ·
